Experimental data published in the supplement of paper PMC11732987, “Enantioselective OTUD7B fragment discovery through chemoproteomics screening and high-throughput optimisation” (Communications Chemistry, 2025).

How the values were obtained:
Assay in all cases: log2 ratio of Biotin-Ahx-Ub-VS probe labelling (fragment/DMSO); higher = less target engagement (more negative = stronger competition), active = hit call of the paper (q ≤ 0.05, log2 ratio ≤ -1)
Conditions in all cases: compound concentration: 200 uM; treatment time: 3 h
USP34 = USP34 (UniProt Q70CQ2)
Sequence of USP34 (Q70CQ2 whole entry, the tested form may be a part): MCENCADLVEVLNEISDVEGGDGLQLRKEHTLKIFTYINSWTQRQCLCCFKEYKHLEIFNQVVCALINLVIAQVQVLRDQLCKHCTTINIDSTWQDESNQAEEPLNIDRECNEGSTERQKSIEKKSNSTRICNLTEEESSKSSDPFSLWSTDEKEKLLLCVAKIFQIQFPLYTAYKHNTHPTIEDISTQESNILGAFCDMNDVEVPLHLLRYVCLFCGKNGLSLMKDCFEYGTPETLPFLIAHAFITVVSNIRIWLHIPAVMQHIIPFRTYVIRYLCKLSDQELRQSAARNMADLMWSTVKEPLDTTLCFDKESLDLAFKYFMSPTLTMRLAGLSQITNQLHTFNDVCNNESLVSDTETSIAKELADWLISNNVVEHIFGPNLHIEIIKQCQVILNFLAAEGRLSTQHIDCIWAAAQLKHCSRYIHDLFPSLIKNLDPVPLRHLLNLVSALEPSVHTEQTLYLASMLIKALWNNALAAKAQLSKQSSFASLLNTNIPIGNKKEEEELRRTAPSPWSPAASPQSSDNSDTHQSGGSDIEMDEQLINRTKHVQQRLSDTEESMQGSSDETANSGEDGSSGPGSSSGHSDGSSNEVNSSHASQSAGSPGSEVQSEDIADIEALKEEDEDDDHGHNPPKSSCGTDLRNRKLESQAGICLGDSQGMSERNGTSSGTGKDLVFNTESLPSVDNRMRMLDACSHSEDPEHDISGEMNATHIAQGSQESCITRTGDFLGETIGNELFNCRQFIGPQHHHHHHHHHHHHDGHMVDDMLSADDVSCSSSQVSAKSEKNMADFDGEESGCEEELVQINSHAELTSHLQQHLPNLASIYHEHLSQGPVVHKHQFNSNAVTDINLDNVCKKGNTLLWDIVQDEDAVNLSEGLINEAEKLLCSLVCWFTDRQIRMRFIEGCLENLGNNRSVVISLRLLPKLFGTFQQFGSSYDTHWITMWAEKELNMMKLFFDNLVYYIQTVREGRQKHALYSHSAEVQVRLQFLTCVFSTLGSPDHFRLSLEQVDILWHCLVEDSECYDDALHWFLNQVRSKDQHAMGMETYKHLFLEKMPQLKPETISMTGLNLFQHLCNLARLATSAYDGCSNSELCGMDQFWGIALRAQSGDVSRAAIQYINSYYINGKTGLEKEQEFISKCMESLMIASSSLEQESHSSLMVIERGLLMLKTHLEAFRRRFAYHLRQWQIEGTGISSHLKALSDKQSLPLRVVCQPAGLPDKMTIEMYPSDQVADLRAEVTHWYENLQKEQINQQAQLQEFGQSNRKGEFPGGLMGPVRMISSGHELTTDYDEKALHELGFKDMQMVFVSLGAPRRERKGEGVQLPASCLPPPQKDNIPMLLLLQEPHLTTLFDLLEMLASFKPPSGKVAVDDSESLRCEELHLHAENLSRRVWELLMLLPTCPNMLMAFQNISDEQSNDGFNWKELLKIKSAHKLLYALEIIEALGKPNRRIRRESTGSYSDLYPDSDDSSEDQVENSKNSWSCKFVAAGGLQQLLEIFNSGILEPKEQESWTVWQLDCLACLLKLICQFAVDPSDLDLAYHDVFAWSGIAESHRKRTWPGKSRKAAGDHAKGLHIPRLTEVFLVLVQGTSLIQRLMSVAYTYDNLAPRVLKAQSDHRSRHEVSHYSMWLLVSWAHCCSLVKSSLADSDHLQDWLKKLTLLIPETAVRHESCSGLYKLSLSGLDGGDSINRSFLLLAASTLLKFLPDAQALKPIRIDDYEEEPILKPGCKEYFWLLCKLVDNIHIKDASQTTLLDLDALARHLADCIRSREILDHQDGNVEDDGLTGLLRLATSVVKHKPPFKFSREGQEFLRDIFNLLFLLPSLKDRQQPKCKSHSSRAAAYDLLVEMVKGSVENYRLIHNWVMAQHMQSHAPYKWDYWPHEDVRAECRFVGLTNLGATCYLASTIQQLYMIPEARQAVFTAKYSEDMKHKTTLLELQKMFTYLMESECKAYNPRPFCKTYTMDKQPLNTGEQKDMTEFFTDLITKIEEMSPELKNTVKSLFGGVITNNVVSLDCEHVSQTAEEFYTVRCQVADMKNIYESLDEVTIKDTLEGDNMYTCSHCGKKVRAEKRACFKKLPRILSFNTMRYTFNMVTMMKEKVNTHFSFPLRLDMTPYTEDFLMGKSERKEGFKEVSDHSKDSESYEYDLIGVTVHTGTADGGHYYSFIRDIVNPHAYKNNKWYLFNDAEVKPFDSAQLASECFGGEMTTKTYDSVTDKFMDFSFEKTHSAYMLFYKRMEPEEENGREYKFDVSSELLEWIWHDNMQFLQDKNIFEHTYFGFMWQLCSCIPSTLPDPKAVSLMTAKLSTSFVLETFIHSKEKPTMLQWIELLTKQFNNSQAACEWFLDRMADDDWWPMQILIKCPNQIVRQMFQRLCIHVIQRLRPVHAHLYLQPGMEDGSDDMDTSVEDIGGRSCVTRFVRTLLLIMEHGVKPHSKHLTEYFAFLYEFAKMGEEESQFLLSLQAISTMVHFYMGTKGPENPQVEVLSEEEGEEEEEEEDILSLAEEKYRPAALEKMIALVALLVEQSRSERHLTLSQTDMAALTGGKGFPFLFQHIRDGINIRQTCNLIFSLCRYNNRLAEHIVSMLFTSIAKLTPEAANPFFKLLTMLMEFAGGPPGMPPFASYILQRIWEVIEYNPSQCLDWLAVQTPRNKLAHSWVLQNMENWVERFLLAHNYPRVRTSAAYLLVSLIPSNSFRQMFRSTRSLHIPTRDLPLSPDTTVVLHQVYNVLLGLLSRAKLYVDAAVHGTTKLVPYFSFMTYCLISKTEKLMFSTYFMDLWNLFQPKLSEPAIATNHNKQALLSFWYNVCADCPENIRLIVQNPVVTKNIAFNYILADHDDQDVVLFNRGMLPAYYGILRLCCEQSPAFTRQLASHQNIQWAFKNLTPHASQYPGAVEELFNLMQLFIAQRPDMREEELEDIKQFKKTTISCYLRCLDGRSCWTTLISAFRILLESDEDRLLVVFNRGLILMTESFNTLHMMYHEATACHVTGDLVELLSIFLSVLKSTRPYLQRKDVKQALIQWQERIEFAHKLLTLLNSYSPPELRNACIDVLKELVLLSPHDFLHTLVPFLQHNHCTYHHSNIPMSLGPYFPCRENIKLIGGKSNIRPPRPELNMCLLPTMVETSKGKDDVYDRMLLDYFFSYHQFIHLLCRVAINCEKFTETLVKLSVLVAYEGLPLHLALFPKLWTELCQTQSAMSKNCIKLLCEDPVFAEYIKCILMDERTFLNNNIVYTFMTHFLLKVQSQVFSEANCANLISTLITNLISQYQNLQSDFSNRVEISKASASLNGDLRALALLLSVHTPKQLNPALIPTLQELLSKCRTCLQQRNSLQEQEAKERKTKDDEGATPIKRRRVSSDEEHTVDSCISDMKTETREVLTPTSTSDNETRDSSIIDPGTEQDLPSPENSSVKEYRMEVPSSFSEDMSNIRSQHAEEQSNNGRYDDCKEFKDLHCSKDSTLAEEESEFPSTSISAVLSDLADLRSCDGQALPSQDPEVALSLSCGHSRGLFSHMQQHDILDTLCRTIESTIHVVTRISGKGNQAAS
Procedure, shortened: (§1)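 The table lists average log2 ratios of fragment over vehicle, from an unpaired t-test on global-median-normalised Spectronaut label-free quantities. Proteins with ≥2 unique peptides were used. Samples were HEK293T lysate (495 µg) treated in triplicate with fragment at 200 µM or vehicle for 3 h, then with Biotin-Ahx-Ub-VS (0.5 µM final) for 1 h, with labelled DUBs NeutrAvidin-enriched and run by diaPASEF LC-MS/MS.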

USP36 = biological target: T1, USP36 (UniProt Q9P275)
T1 sequence (whole entry): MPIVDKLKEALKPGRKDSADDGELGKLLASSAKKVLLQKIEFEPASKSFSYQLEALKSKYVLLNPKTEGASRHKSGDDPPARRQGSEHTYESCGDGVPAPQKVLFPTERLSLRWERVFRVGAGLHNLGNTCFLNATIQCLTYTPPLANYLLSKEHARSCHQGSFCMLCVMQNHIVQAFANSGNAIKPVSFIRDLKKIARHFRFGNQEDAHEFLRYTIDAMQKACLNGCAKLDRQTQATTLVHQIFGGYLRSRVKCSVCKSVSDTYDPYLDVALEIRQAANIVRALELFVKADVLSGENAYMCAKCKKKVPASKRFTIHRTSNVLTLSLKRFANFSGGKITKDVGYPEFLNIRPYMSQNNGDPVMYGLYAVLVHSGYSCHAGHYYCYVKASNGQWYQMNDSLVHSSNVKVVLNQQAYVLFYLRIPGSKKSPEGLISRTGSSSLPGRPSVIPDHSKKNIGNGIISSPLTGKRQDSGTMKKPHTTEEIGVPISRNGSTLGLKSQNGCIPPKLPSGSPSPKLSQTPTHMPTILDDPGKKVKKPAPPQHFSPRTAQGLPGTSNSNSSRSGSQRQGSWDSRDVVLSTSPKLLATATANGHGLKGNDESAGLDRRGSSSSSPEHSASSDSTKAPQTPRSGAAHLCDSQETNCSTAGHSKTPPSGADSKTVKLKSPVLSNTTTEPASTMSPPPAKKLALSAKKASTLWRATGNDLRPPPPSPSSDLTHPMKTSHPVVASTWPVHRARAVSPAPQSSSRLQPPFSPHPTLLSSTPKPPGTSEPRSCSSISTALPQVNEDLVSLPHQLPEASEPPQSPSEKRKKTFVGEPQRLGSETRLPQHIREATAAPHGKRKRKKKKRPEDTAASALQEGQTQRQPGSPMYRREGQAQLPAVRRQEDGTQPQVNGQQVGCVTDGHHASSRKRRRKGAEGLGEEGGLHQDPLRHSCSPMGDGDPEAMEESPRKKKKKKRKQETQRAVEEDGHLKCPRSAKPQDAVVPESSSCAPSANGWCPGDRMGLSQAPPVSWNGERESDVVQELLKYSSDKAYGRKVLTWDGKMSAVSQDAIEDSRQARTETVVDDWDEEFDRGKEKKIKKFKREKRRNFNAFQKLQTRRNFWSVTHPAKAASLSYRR
Procedure, shortened: as §1

USP38 = biological target: T2, USP38 (UniProt Q8NB14)
T2 sequence (whole entry): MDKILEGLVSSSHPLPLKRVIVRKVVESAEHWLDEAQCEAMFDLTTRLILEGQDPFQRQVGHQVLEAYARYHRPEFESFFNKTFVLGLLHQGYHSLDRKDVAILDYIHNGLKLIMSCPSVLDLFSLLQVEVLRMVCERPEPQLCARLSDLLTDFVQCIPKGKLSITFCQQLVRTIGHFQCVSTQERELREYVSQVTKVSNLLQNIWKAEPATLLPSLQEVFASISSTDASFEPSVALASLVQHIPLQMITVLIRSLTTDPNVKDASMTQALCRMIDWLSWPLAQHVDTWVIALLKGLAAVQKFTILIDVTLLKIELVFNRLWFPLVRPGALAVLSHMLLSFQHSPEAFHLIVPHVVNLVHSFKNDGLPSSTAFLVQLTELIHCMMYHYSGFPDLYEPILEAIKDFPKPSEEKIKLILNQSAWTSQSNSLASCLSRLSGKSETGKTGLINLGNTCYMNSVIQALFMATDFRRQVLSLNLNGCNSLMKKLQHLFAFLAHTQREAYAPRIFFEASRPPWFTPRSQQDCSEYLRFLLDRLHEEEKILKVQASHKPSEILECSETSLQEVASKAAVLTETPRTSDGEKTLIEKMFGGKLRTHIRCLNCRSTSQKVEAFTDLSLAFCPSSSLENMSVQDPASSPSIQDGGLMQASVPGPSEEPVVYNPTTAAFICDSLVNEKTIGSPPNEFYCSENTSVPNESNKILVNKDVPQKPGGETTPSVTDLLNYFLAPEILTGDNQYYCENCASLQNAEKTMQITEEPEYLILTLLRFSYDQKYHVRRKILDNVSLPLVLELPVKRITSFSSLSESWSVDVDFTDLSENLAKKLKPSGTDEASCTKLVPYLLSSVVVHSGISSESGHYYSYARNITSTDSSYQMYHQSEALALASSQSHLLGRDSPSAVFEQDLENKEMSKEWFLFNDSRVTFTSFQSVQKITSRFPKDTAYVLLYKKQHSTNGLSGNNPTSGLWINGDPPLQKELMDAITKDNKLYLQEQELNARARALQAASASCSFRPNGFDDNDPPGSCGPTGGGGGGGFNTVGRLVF
Procedure, shortened: as §1

USP39 = biological target: T3, USP39 (UniProt Q53GS9)
T3 sequence (whole entry): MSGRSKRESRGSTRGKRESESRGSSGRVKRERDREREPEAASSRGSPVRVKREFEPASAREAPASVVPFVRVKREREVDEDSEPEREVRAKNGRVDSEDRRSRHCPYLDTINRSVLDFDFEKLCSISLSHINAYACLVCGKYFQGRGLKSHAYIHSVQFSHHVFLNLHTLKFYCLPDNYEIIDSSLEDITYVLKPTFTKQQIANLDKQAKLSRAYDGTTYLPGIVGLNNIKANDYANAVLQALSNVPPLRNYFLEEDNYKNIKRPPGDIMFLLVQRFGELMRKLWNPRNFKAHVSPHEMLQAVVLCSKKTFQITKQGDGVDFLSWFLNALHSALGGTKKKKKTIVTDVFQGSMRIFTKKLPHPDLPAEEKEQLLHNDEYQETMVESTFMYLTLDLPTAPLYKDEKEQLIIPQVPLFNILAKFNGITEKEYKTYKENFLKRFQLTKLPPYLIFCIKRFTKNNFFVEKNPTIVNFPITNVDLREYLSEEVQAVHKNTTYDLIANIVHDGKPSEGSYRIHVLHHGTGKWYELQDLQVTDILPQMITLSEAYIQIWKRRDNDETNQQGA
Procedure, shortened: as §1

USP4 = biological target: T4, USP4 (UniProt Q13107)
T4 sequence (whole entry): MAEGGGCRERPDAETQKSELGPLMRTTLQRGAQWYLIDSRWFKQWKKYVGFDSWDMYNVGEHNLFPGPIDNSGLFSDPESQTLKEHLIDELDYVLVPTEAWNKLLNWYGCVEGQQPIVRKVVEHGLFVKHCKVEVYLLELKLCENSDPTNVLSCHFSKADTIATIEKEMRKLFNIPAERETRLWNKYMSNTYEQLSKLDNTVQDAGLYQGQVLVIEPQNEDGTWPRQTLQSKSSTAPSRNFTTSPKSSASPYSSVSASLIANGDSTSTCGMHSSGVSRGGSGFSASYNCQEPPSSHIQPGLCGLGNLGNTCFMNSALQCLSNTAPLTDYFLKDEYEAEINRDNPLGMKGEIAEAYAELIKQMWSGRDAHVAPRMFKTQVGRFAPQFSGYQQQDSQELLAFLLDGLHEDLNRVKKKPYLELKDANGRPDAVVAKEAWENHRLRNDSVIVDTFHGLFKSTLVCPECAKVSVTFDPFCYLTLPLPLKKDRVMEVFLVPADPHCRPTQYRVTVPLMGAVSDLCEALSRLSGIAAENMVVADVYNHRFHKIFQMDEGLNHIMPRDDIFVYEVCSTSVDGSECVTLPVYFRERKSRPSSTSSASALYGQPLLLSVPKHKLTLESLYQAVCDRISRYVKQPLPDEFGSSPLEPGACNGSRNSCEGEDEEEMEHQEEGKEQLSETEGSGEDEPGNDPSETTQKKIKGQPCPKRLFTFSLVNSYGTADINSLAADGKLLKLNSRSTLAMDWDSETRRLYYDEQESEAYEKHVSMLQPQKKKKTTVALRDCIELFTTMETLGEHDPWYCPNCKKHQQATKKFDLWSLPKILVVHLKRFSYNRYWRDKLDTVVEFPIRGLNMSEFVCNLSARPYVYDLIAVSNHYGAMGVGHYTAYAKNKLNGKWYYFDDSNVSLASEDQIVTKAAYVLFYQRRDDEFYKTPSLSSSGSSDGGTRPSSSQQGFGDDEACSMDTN
Procedure, shortened: as §1

Measured: log2 ratio of Biotin-Ahx-Ub-VS probe labelling

O=C(CCl)NCC(=O)N1CCCC1
inactive: USP34 0.0366 | USP36 -0.0373 | USP38 0.115 | USP39 0.319 | USP4 -0.0182
